How the values were obtained:
Assay in all cases: log2 ratio of Biotin-Ahx-Ub-VS probe labelling (fragment/DMSO); higher = less target engagement (more negative = stronger competition), active = hit call of the paper (q ≤ 0.05, log2 ratio ≤ -1)
Settings in all cases: compound concentration: 200 uM; treatment time: 3 h
[1] = target: USP34 (UniProt Q70CQ2)
Method in brief: (§1)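 Each value is an average log2 ratio of fragment to vehicle, tested by unpaired t-test. The underlying Spectronaut label-free quantities were global-median-normalised, and only proteins with ≥2 unique peptides were included. Triplicate HEK293T lysate samples (495 µg) were exposed to fragment at 200 µM or vehicle for 3 h, then to Biotin-Ahx-Ub-VS at 0.5 µM final for 1 h, before NeutrAvidin enrichment of labelled DUBs, LysC and trypsin digestion, and diaPASEF LC-MS/MS.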

[2] = target: T1, USP36 (UniProt Q9P275)
T1 sequence (whole entry): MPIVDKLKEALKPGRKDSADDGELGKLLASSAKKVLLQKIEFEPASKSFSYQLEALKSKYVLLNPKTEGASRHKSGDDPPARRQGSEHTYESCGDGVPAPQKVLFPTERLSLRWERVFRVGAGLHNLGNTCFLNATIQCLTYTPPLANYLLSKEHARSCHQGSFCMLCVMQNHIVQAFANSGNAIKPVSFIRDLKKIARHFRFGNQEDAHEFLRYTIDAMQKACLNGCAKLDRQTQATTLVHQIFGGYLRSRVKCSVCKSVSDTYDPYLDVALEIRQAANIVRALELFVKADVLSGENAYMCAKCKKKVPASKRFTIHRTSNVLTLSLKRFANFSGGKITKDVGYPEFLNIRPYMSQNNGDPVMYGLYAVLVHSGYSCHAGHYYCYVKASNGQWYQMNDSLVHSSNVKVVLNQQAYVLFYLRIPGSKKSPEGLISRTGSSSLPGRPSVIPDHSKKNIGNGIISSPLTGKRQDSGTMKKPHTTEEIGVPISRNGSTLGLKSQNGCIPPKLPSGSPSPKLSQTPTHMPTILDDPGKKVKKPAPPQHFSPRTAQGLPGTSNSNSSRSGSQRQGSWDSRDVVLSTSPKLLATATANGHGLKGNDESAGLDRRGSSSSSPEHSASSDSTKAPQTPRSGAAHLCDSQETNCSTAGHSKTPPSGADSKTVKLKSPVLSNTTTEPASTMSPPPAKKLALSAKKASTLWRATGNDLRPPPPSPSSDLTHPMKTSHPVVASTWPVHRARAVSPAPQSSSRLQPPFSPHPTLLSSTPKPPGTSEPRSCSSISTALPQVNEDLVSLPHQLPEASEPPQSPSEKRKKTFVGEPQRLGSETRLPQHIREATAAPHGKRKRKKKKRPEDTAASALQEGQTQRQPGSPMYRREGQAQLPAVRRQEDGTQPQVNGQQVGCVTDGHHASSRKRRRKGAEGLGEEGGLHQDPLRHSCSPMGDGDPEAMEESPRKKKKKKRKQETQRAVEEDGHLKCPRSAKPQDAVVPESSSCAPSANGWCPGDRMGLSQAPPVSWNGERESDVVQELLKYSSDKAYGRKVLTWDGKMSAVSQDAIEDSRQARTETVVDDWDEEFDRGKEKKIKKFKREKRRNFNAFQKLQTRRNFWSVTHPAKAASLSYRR
Method in brief: as §1

[3] = target: T2, USP38 (UniProt Q8NB14)
T2 sequence (whole entry): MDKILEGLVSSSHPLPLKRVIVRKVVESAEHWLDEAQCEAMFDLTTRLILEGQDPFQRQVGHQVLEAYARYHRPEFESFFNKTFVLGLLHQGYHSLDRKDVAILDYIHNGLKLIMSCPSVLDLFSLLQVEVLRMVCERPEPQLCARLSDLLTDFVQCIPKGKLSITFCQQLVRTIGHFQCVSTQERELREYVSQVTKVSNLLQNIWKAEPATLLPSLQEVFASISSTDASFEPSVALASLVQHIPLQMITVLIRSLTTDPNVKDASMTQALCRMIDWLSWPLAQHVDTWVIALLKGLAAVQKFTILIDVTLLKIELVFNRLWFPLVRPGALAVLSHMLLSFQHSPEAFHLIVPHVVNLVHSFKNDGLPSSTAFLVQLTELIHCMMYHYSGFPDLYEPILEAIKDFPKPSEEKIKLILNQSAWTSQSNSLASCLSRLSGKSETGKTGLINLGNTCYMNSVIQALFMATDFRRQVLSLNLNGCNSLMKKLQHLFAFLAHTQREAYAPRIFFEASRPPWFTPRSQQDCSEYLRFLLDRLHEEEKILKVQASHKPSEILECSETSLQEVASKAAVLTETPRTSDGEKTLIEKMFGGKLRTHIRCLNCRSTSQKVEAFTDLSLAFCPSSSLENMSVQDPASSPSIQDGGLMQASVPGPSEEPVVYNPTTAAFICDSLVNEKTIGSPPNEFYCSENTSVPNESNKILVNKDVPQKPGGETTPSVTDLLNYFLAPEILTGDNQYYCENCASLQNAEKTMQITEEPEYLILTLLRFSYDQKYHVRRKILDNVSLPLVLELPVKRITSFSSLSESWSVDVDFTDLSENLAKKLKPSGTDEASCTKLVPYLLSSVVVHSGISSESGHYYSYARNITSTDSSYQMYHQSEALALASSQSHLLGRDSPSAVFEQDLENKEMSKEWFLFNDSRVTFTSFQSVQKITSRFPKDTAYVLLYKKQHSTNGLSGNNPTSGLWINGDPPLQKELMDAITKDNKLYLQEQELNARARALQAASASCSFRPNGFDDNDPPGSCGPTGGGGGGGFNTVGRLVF
Method in brief: as §1

[4] = target: T3, USP39 (UniProt Q53GS9)
T3 sequence (whole entry): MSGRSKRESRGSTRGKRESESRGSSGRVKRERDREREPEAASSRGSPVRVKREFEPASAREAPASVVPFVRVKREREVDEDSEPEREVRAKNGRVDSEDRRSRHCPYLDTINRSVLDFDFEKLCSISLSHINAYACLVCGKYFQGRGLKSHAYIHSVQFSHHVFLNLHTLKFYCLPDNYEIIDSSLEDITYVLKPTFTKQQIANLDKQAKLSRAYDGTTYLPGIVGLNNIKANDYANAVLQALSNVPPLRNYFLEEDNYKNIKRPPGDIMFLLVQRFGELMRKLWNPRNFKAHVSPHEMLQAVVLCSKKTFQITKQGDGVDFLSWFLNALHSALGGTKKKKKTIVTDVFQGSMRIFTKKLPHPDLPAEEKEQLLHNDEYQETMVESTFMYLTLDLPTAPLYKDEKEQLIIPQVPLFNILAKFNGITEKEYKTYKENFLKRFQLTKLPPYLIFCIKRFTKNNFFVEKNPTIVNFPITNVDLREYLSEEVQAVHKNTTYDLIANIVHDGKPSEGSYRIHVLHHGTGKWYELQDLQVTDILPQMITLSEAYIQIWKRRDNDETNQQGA
Method in brief: as §1

[5] = target: T4, USP4 (UniProt Q13107)
T4 sequence (whole entry): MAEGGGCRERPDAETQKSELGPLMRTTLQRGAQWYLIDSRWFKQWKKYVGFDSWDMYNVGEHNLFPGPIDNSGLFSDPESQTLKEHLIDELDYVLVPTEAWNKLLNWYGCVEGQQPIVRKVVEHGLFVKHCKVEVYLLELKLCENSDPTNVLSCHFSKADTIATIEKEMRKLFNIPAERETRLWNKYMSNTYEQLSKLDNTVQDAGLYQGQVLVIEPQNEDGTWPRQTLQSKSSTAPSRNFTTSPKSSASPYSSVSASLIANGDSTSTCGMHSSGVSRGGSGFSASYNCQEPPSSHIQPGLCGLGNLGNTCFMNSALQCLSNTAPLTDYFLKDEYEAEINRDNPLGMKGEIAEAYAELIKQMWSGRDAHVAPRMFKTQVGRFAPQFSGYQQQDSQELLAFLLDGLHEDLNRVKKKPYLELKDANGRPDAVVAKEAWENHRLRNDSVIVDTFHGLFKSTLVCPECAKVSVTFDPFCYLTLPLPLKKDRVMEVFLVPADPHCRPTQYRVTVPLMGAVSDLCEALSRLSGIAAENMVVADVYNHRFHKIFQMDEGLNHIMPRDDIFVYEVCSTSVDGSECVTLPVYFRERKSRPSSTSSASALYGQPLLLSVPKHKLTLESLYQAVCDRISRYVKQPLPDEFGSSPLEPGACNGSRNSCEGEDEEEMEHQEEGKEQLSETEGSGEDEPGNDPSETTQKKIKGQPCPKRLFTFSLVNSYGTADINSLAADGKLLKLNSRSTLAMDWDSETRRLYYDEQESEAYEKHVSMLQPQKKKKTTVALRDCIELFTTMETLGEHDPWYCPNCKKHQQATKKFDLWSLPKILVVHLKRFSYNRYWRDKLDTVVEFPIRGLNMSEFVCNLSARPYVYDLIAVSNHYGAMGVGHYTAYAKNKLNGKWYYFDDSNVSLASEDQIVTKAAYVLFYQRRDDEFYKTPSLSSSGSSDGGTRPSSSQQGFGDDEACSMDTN
Method in brief: as §1

Measured: log2 ratio of Biotin-Ahx-Ub-VS probe labelling

Chain of USP34 (Q70CQ2 whole entry, the tested form may be a part): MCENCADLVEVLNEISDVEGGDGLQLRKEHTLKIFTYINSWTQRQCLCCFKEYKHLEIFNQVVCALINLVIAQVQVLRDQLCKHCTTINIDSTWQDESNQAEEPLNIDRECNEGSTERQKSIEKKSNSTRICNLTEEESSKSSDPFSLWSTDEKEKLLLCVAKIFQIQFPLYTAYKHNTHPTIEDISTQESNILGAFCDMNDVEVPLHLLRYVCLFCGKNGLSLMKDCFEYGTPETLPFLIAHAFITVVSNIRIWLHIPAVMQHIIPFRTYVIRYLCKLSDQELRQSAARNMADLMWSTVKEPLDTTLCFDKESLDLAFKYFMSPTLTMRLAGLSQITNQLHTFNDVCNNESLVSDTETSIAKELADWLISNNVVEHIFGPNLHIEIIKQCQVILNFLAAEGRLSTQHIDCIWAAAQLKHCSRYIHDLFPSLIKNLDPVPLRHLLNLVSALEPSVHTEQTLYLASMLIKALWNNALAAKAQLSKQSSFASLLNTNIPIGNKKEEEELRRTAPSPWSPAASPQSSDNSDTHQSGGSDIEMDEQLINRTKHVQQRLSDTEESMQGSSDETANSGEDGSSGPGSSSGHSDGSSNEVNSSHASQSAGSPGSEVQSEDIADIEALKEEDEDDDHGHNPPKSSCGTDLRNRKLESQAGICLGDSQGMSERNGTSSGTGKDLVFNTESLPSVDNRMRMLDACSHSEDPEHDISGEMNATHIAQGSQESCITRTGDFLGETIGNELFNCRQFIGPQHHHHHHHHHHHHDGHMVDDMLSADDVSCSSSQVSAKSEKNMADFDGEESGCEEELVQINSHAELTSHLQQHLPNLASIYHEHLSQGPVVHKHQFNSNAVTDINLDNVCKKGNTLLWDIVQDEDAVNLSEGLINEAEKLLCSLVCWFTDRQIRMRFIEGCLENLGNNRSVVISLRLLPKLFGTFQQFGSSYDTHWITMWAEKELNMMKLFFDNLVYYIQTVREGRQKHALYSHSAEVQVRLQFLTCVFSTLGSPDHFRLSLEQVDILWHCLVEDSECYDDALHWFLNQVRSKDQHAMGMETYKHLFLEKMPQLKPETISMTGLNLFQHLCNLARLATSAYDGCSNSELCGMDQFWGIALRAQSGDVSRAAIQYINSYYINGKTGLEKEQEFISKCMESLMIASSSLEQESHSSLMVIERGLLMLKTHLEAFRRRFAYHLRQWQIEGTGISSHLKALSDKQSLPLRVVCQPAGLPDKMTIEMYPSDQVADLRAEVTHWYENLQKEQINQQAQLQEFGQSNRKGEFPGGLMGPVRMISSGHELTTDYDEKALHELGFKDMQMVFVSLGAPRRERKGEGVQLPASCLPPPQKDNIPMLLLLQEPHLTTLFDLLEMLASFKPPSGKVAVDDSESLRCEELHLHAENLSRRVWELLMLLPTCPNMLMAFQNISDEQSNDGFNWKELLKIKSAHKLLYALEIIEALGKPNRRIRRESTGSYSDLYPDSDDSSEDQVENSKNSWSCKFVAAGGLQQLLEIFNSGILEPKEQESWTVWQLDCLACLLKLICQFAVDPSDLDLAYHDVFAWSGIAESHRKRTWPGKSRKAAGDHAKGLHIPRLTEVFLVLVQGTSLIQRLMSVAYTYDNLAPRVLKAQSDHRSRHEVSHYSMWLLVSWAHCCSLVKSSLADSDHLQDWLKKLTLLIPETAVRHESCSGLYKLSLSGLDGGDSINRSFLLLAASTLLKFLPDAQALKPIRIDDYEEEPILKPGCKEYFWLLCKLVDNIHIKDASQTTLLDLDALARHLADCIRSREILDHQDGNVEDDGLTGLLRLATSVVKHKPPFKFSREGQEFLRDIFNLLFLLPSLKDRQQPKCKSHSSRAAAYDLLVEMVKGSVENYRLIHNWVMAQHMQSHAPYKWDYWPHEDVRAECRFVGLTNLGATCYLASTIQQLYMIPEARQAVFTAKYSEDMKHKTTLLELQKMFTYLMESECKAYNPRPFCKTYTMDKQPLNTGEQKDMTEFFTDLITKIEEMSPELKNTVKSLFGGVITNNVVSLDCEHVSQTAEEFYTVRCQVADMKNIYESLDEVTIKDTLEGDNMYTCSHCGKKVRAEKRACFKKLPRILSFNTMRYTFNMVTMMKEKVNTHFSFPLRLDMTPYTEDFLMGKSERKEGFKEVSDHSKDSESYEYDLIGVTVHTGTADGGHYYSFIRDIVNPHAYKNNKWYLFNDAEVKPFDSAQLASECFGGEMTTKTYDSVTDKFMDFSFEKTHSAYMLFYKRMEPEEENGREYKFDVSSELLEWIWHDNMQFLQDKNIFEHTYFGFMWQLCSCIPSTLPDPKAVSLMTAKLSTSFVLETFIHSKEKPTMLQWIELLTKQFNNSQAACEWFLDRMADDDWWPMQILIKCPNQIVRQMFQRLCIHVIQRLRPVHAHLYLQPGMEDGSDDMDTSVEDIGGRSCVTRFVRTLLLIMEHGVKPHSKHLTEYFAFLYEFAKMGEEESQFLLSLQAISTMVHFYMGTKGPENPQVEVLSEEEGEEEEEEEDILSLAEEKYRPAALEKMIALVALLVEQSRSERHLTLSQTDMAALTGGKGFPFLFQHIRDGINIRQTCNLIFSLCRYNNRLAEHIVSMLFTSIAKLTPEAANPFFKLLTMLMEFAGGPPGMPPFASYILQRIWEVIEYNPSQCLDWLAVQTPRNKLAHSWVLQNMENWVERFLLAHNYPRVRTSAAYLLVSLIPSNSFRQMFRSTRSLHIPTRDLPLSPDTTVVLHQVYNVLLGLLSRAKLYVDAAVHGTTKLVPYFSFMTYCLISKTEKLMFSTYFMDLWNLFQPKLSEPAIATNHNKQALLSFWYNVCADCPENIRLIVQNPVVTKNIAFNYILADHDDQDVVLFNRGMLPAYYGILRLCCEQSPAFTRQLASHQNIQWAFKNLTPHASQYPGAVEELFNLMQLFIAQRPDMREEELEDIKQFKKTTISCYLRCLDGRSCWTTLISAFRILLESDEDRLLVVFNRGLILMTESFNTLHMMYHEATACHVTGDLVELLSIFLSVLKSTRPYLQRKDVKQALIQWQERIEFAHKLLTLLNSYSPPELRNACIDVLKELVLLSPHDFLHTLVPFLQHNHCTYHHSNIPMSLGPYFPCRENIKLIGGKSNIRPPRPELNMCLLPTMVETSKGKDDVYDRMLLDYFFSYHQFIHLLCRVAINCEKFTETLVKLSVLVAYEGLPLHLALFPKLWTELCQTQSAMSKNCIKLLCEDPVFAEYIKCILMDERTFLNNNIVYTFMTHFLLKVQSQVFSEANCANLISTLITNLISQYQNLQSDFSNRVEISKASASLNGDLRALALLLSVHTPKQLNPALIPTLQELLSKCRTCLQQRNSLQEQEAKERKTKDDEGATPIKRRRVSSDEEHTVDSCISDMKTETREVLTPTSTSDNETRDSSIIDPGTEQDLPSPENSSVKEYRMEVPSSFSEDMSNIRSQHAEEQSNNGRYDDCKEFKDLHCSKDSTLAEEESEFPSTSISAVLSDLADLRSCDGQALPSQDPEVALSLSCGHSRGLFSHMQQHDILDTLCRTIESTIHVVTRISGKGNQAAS

O=C(CCl)N1CC2(CCOCC2)C1
inactive: [1] -0.0656 | [2] -0.243 | [3] 0.103 | [4] 0.364 | [5] -0.0394

Source: the supplement of paper PMC11732987, “Enantioselective OTUD7B fragment discovery through chemoproteomics screening and high-throughput optimisation” (Communications Chemistry, 2025)
